PfHsp90 yeast 2 – inhibits growth of yeast expressing Plasmodium falciparum Hsp90. S. cerevisiae expressing PfHsp90, BacTiter-Glo ATP, 48 h; yeast lacking PDR1 and PDR3 efflux regulators. inhibition, % at 9.4 µM. hit rate 0.32% among 310,000;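 active = every replicate shows inhibition above about 80%, whatever the replicate mean, limit read from the data; inconclusive = mean inhibition reaches the set limit but some replicate falls short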
SKKanGAS inh – blocks kanamycin growth of S. pyogenes SKKanGAS strain; BacTiter-Glo, 6 h; inhibition, % at 7.5 µM; hit rate 1.3% among 300,000;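 active = mean replicate score, as percent of positive control median, at least 50; inconclusive = mean below 50 but one replicate at or above 50; inactive = mean and every replicate below 50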;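 note: strain carries kanamycin resistance gene driven by streptokinase promoter and grows in 40 µg/ml kanamycin; loss of luminescence reflects streptokinase promoter inhibition or plain growth inhibition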
NALP3 yeast inh – inhibitors of NALP3 inflammasome in yeast; Yeast reconstituted NLRP3/ASC/caspase-1, beta-gal luminescence, 24 h; inhibition, % at 10 µM; hit rate 0.39% among 330,000; AID 2825;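 active = inhibition of 50% or more; inactive = inhibition below 50%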
tim10-1 inh – inhibits growth of tim10-1 mutant yeast; S. cerevisiae tim10-1 ts strain growth, BacTiter-Glo, 24 h; inhibition, % at 20 µM; hit rate 2.2% among 330,000; AID 463190;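 active = inhibition of at least 40%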;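 note: mutant grown at 25 °C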
TIM10 inh – TIM10 yeast growth inhibition; S. cerevisiae TIM10 strain growth, BacTiter-Glo luminescence, 24 h; inhibition, % at 10 µM; hit rate 1.4% among 330,000;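 active = inhibition of 40% or more at the single tested concentration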;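 note: wild-type TIM10 isogenic control strain grown at permissive 25 °C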
tim23-1 inh – inhibits growth of tim23-1 mutant yeast. S. cerevisiae tim23-1 growth, BacTiter-Glo luminescence, 24 h. inhibition, % at 20 µM. hit rate 1.3% among 330,000;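 active = growth inhibition of the mutant yeast at or above 50%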;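 note: temperature-sensitive mutant grown at 25 °C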
tim10-1 conf – tim10-1 yeast growth inhibition, confirmed | shares compounds with tim10-1 inh | AID 463213 | inhibition, % at 20 µM | S. cerevisiae tim10-1 ts strain growth, BacTiter-Glo, 24 h | hit rate 56% among 7,400;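 active = inhibition of yeast growth at or above a set limit in either of two repeat tests at 20 µM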;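 note: tim10-1 mutant grown at permissive 25 °C to find synthetic lethal compounds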
TIM10 conf – TIM10 yeast growth inhibition, confirmed; AID 463215; S. cerevisiae tim10 strain growth, BacTiter-Glo luminescence, 24 h; inhibition, % at 10 µM; shares compounds with TIM10 inh; hit rate 63% among 4,600;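 active = inhibition of yeast growth at or above a set limit in either of two replicates at 10 µM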; note: this counterscreen used the strain with wild-type TIM10
Numbers stand for hits; - = inactive; ? = inconclusive; . = no result shown. The list is not random: actives were taken first. Their share in the collection is about 4.6%.

SMILES	PfHsp90 yeast 2	SKKanGAS inh	NALP3 yeast inh	tim10-1 inh	TIM10 inh	tim23-1 inh	tim10-1 conf	TIM10 conf
O=C(NCCc1nnc2ccc(NCc3cccnc3)nn12)c1ccccc1F	-	-	-	-	-	-	.	.
CCOC(=O)Cc1csc(NC(=S)NC(=O)c2ccc(Cl)cc2)n1	.	-	-	-	-	-	.	.
Cc1nn(-c2ccccc2)c2c1C1(C(=O)N(C)c3ccccc31)C(C#N)=C(N)O2 (configuration not stated)	.	-	-	66.8	41.4	-	54.3	-
Cc1cc2c3c(c1)C(C)CC(C)(C)N3C(=O)C2=C(C#N)C#N (configuration not stated)	-	-	-	57.4	58.7	-	46.1	49.4
C/C(=C\c1ccc(C)o1)C(=O)c1c(C)cc(C)[nH]c1=O	-	-	-	-	-	-	.	.
C(=N\Nc1nc(Nc2ccccc2)nc(N2CCCCC2)n1)/c1ccco1	.	81	-	50	48	-	-	37
Cc1cc(Br)c(Cl)cc1NC(=O)CN1C(=O)C2C3CC(c4ccccc4)C(C3)C2C1=O (configuration not stated)	-	-	-	52	52	-	43	-
O=C1C(=O)c2ccccc2C([O-])=C1[n+]1ccccc1	-	-	-	-	-	-	.	.
COc1ccc(CCNC(=O)c2ccc3c(=O)n4c(nc3c2)CCC4)cc1OC	-	.	-	-	-	-	.	.
CCOc1cc2c(cc1/C=C1/NC(=O)N(CC(=O)OC)C1=O)OCO2	.	-	-	-	-	-	.	.
COc1cccc(C(=O)NC(=S)Nc2ccccc2N2CCCC2)c1	-	-	-	41.2	49.2	-	30.4	43.7
Cc1ccc(Nc2cc(C)nc(-c3ccccc3O)n2)cc1	.	-	-	58	53	-	59	48
O=C(Nc1cccc(NC(=O)c2ccc([N+](=O)[O-])o2)c1)c1ccco1	-	?	-	72.0	66.6	-	65.8	67.2
Cn1ccc(C(=O)Nc2cccnc2Cl)n1	-	-	-	-	-	-	.	.
Cc1ccc(-c2nn(C(C)(C)C)c3ncnc(NS(=O)(=O)c4ccc([N+](=O)[O-])cc4)c23)cc1	-	-	-	-	-	-	.	.
S=C(NCCN1CCOCC1)N/N=C/c1c2ccccc2cc2ccccc12	-	-	-	56.7	41.9	-	43.2	-
O=C(N/N=C/c1ccc([N+](=O)[O-])o1)C(O)c1ccccc1 (configuration not stated)	-	-	-	-	-	-	.	.
COc1ccc(C(=O)Nc2ccccc2C(=O)Nc2cccc(C)n2)cc1	-	-	-	-	-	-	.	.
COc1ccc(/C=C/C(=O)c2ccc(Cl)cc2)c(OC)c1	-	-	-	-	44	-	.	-
CNC(=S)N1N=C(c2ccc(C)cc2)CC1c1ccc(N(C)C)cc1 (configuration not stated)	.	-	-	-	-	-	.	.
CCOC(=O)N1CCN(c2ccccc2OC)CC1	-	-	-	-	-	-	.	.
CCCc1[nH]nc2c1C(c1cn[nH]c1-c1ccc(F)cc1)C(C#N)=C(N)O2 (configuration not stated)	-	-	-	44	41	-	48	34
Clc1ccc(-c2noc(CSc3nnc(Cc4cccs4)n3-c3ccccc3)n2)cc1	-	-	-	-	97	-	.	-
CCOC(=O)C1(CCCc2ccccc2)CCN(C(=O)CCc2cnn(C)c2)CC1	-	-	-	52.9	42.7	-	40.7	-
CC(C)(C)NC(=O)NC(=O)C[n+]1ccc(Cc2ccc([N+](=O)[O-])cc2)cc1	-	-	-	-	-	-	.	.
SMILES	PfHsp90 yeast 2	SKKanGAS inh	NALP3 yeast inh	tim10-1 inh	TIM10 inh	tim23-1 inh	tim10-1 conf	TIM10 conf
CC1CCN(S(=O)(=O)c2cccc(C(=O)N3CCN(c4ccc(F)cc4)CC3)c2)CC1	-	-	-	-	-	-	.	.
CC(C)CC(=O)NC(=S)Nc1cccc(NC(=O)c2ccccc2)c1	-	-	-	-	47	-	.	33
CCOC(=O)c1sc(Nc2ccc(C)cc2C)nc1C	-	-	-	48	63	-	-	40
O=c1c2ccccc2nc2c3ccccc3c(NCc3cccnc3)nn12	-	-	-	54	49	-	64	51
CC(=O)Nc1ccc([C@H]2[C@H](C)CC[C@H]3C(=O)N4[C@@H](CC[C@@H](C)[C@@H]4c4ccc(NC(C)=O)cc4)C(=O)N32)cc1	.	-	-	-	-	-	.	.
Cc1ccc(CNC(=O)CS(=O)(=O)Cc2nc(-c3ccc(C)cc3)oc2C)cc1	-	-	-	-	-	-	.	.
CCN(c1ccccc1C(=O)O)S(=O)(=O)c1cccc2nsnc12	-	-	-	-	-	-	.	.
O=C(c1ccc(-c2ccc([N+](=O)[O-])cc2)o1)N1CCCCC1	-	-	-	54.2	40.0	-	46.2	-
COc1cc2c(cc1NS(=O)(=O)N1CCCCC1)oc1ccccc12	-	-	-	41.1	43.8	-	37.0	35.2
Cc1ccc2c(c1)cc(C(=O)N[C@@H](Cc1ccccc1)C(=O)O)n2C	-	-	-	-	-	-	.	.
Cc1ccc2c(c1)Oc1ccc(NC(=O)CCl)cc1C(=O)N2	-	-	-	43	50	-	30	33
CCCn1cnc2cc(NCc3ccc(Br)cc3)ccc21	-	-	-	42.7	51.6	-	-	50.2
CC1(C)Cc2nc3oc4c(SCC(N)=O)ncnc4c3cc2CO1	.	-	-	-	-	-	.	.
CCCCS(=O)(=O)/C=C\C=C/S(=O)(=O)CCCC	-	-	-	69.5	58.5	-	42.0	61.1
O=C(Nc1ccccc1C(=O)O)c1ccc(NC(=O)c2ccc(Br)o2)cc1	.	-	-	-	-	-	.	.
Oc1ccc(C2Nc3cccc4cccc(c34)N2)c(O)c1	-	-	-	42.3	41.0	-	43.8	37.5
COc1ccccc1NC(=S)N(Cc1ccccc1)Cc1ccccn1	-	-	-	-	-	-	.	.
COc1ccc(C(=O)n2c(SC)nc3cc4c(cc32)OCCO4)cc1	-	-	-	43	47	-	37	-
COc1cc(/C=C2\SC(=O)NC2=O)ccc1Oc1ccc([N+](=O)[O-])cc1[N+](=O)[O-]	-	-	-	-	-	-	.	.
O=C(Nc1cccc(C(F)(F)F)c1)N1CCN(C(=O)Nc2cccc(C(F)(F)F)c2)CC1	-	-	-	-	-	-	.	.
COc1cccc(/C=N/NC(=O)c2c(C)nc3ccc(Br)cn23)c1O	-	66	-	41	45	-	-	61
CCN(CC)S(=O)(=O)c1cc(C(=O)Nc2cccnc2Cl)ccc1Cl	-	-	-	-	-	-	.	.
O=C(CCNc1ccc(Cc2ccncc2)cc1)c1ccc([N+](=O)[O-])cc1	-	-	-	49	62	-	37	41

High-throughput results as filed in PubChem.
